Laboratory results from PubChem BioAssay AID1159580 (chemical genetic matrix, 2015).
About 2,000 (36%) of roughly 5,500 compounds were called active. Inconclusive results (about 18%) are left out. Rule as the data show it: active = normalized growth mostly below about 0.91 (no sharp cut-off); inconclusive = no clear call, values can overlap the other calls; inactive = mostly above about 0.92. The list shows a part of the results.

Assay: chemical genetic growth profiling, strain panel (AID 1159580);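 also: tested at 20 µM; growth read once vehicle control cultures reached saturation at 30 °C; 1 = growth at the plate median or of vehicle wells; lower values mean less growth of the strain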
Settings: growth OD

Measured: normalized growth

CCOC(=O)NNc1nncc2ccccc12
inactive: S. cerevisiae deletion strains, locus YJR066W, strain TOR1, stronger effect = lower value 0.978 | S. cerevisiae deletion strains, locus YJR075W, strain HOC1, stronger effect = lower value 0.997 | S. cerevisiae deletion strains, locus YKL009W, strain mrt4, stronger effect = lower value 0.986 | S. cerevisiae deletion strains, locus YKL068W, stronger effect = lower value 0.984 | S. cerevisiae deletion strains, locus YKL085W, strain MDH1 (second series), stronger effect = lower value 0.992 | S. cerevisiae deletion strains, locus YKL085W, strain MDH1, stronger effect = lower value 0.992 | S. cerevisiae deletion strains, locus YKL160W, strain elf1, stronger effect = lower value 1.02 | S. cerevisiae deletion strains, locus YKL190W, strain CNB1, stronger effect = lower value 0.998 | S. cerevisiae deletion strains, locus YKR001C, strain vps1, stronger effect = lower value 0.983 | S. cerevisiae deletion strains, locus YKR026C, strain gcn3, stronger effect = lower value 1.02 | S. cerevisiae deletion strains, locus YKR091W, strain srl3, stronger effect = lower value 1 | S. cerevisiae deletion strains, locus YLL001W, strain dnm1, stronger effect = lower value 0.986 | S. cerevisiae deletion strains, locus YLL026W, stronger effect = lower value 1 | S. cerevisiae deletion strains, locus YLL041C, strain sdh2, stronger effect = lower value 1.01 | S. cerevisiae deletion strains, locus YLR027C, strain aat2, stronger effect = lower value 1 | S. cerevisiae deletion strains, locus YLR039C, strain RIC1, stronger effect = lower value 1.03 | S. cerevisiae deletion strains, locus YLR058C, strain SHM2, stronger effect = lower value 0.992 | S. cerevisiae deletion strains, locus YLR102C, strain apc9, stronger effect = lower value 0.979 | S. cerevisiae deletion strains, locus YLR113W, strain HOG1, stronger effect = lower value 0.967 | S. cerevisiae deletion strains, locus YLR221C, strain rsa3, stronger effect = lower value 0.976 | S. cerevisiae deletion strains, locus YLR258W, strain gsy2, stronger effect = lower value 1.04 | S. cerevisiae deletion strains, locus YLR262C, strain YPT6 (second series), stronger effect = lower value 1.01 | S. cerevisiae deletion strains, locus YLR262C, strain YPT6, stronger effect = lower value 1.02 | S. cerevisiae deletion strains, locus YLR268W, strain sec22, stronger effect = lower value 0.968 | S. cerevisiae deletion strains, locus YLR320W, strain mms22, stronger effect = lower value 0.92 | S. cerevisiae deletion strains, locus YLR330W, strain CHS5, stronger effect = lower value 0.992 | S. cerevisiae deletion strains, locus YLR342W, strain FKS1 (second series), stronger effect = lower value 0.973 | S. cerevisiae deletion strains, locus YLR342W, strain FKS1, stronger effect = lower value 1.03 | S. cerevisiae deletion strains, locus YLR357W, strain rsc2, stronger effect = lower value 1.06 | S. cerevisiae deletion strains, locus YLR370C, strain arc18, stronger effect = lower value 1.02 | S. cerevisiae deletion strains, locus YLR371W, strain rom2, stronger effect = lower value 0.977 | S. cerevisiae deletion strains, locus YLR384C, strain iki3, stronger effect = lower value 0.989 | S. cerevisiae deletion strains, locus YLR418C, strain cdc73, stronger effect = lower value 0.957 | S. cerevisiae deletion strains, locus YML016C, strain PPZ1, stronger effect = lower value 0.991 | S. cerevisiae deletion strains, locus YML032C, strain rad52, stronger effect = lower value 0.97 | S. cerevisiae deletion strains, locus YML120C, strain ndi1, stronger effect = lower value 0.992 | S. cerevisiae deletion strains, locus YML124C, strain tub3, stronger effect = lower value 0.983 | S. cerevisiae deletion strains, locus YMR058W, strain fet3, stronger effect = lower value 1.01 | S. cerevisiae deletion strains, locus YMR078C, strain ctf18, stronger effect = lower value 0.983 | S. cerevisiae deletion strains, locus YMR125W, strain sto1, stronger effect = lower value 1.03 | S. cerevisiae deletion strains, locus YMR129W, stronger effect = lower value 0.988 | S. cerevisiae deletion strains, locus YMR205C, strain PFK2, stronger effect = lower value 0.993 | S. cerevisiae deletion strains, locus YMR223W, strain ubp8, stronger effect = lower value 0.972 | S. cerevisiae deletion strains, locus YMR231W, strain pep5, stronger effect = lower value 0.997 | S. cerevisiae deletion strains, locus YMR307W, strain GAS1, stronger effect = lower value 0.972 | S. cerevisiae deletion strains, locus YNL067W, strain RPL9B, stronger effect = lower value 1.01 | S. cerevisiae deletion strains, locus YNL071W, strain lat1, stronger effect = lower value 1.01 | S. cerevisiae deletion strains, locus YNL128W, strain TEP1, stronger effect = lower value 0.967 | S. cerevisiae deletion strains, locus YNL183C, strain NPR1, stronger effect = lower value 0.934 | S. cerevisiae deletion strains, locus YNL209W, strain ssb2, stronger effect = lower value 1.01 | S. cerevisiae deletion strains, locus YNL233W, strain BNI4, stronger effect = lower value 0.998 | S. cerevisiae deletion strains, locus YNL248C, strain rpa49, stronger effect = lower value 1.06 | S. cerevisiae deletion strains, locus YNL250W, strain rad50, stronger effect = lower value 0.995 | S. cerevisiae deletion strains, locus YNL271C, strain bni1, stronger effect = lower value 0.973 | S. cerevisiae deletion strains, locus YNL298W, strain CLA4, stronger effect = lower value 0.985 | S. cerevisiae deletion strains, locus YNL307C, strain MCK1, stronger effect = lower value 0.977 | S. cerevisiae deletion strains, locus YNL322C, strain KRE1 (second series), stronger effect = lower value 1.05 | S. cerevisiae deletion strains, locus YNL322C, strain KRE1, stronger effect = lower value 0.998 | S. cerevisiae deletion strains, locus YNR049C, strain mso1, stronger effect = lower value 1 | S. cerevisiae deletion strains, locus YNR052C, strain pop2, stronger effect = lower value 0.966 | S. cerevisiae deletion strains, locus YOL006C, strain TOP1, stronger effect = lower value 1.02 | S. cerevisiae deletion strains, locus YOL012C, strain htz1 1.25 | S. cerevisiae deletion strains, locus YOL147C, strain pex11, stronger effect = lower value 0.98 | S. cerevisiae deletion strains, locus YOR001W, strain rrp6, stronger effect = lower value 0.97 | S. cerevisiae deletion strains, locus YOR061W, strain CKA2, stronger effect = lower value 0.986 | S. cerevisiae deletion strains, locus YOR069W, strain VPS5, stronger effect = lower value 0.986 | S. cerevisiae deletion strains, locus YOR070C, strain gyp1, stronger effect = lower value 1.01 | S. cerevisiae deletion strains, locus YOR080W, strain dia2, stronger effect = lower value 1.02 | S. cerevisiae deletion strains, locus YOR083W, strain WHI5, stronger effect = lower value 0.99 | S. cerevisiae deletion strains, locus YOR106W, strain vam3, stronger effect = lower value 1.05 | S. cerevisiae deletion strains, locus YOR136W, strain idh2, stronger effect = lower value 0.981 | S. cerevisiae deletion strains, locus YOR144C, strain elg1, stronger effect = lower value 0.983 | S. cerevisiae deletion strains, locus YOR184W, strain ser1, stronger effect = lower value 0.98 | S. cerevisiae deletion strains, locus YOR231W, strain MKK1, stronger effect = lower value 0.952 | S. cerevisiae deletion strains, locus YOR265W, strain rbl2, stronger effect = lower value 0.992 | S. cerevisiae deletion strains, locus YOR270C, strain vph1, stronger effect = lower value 1.06 | S. cerevisiae deletion strains, locus YOR290C, strain snf2, stronger effect = lower value 1.05 | S. cerevisiae deletion strains, locus YOR316C, strain cot1, stronger effect = lower value 0.976 | S. cerevisiae deletion strains, locus YPL051W, strain arl3, stronger effect = lower value 1.02 | S. cerevisiae deletion strains, locus YPL055C, strain LGE1, stronger effect = lower value 1.04 | S. cerevisiae deletion strains, locus YPL078C, strain atp4, stronger effect = lower value 1.07 | S. cerevisiae deletion strains, locus YPL106C, strain sse1, stronger effect = lower value 1.04 | S. cerevisiae deletion strains, locus YPL240C, strain hsp82, stronger effect = lower value 1.01 | S. cerevisiae deletion strains, locus YPL241C, strain CIN2, stronger effect = lower value 0.993 | S. cerevisiae deletion strains, locus YPL256C, strain CLN2, stronger effect = lower value 0.955 | S. cerevisiae deletion strains, locus YPR119W, strain clb2, stronger effect = lower value 0.975 | S. cerevisiae deletion strains, locus YPR141C, strain kar3, stronger effect = lower value 0.973 | S. cerevisiae deletion strains, locus YPR163C, strain tif3, stronger effect = lower value 0.969 | S. cerevisiae deletion strains, locus YPR167C, strain met16, stronger effect = lower value 0.975 | S. cerevisiae deletion strains, strain wtn01, stronger effect = lower value 1.01 | S. cerevisiae strains, strain wild type, stronger effect = lower value 1
